# Screening data as filed in PubChem.
# Rows were chosen to be rich in hits. Some 4.8% of all compounds tested hit in one or more screens of this group.
# Calb FLC = C. albicans growth modulation with fluconazole; growth inhibition, % (no concentration beside the values); AID 1979; hit rate 0.57% among 300,000; C. albicans CaCi-2 (fluconazole-resistant clinical isolate) + fluconazole, Alamar Blue growth, 48 h;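 active = growth inhibition above about 58% in most replicates, limit read from the data, passing the limit was not always enough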;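 also: all wells also contain fluconazole at 8 µg/ml as a sub-toxic cotreatment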
# Mdm2 MdmX PPI = disrupts the human Mdm2-MdmX interaction | hit rate 3% among 330,000 | AID 485346 | SaOS-2 split-luciferase Mdm2/MdmX complementation, luminescence | inhibition, % at 8 µM;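 active = inhibition of at least 50% at 8 µM in the primary screen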
# Target sequence (O15151 whole entry, looked up): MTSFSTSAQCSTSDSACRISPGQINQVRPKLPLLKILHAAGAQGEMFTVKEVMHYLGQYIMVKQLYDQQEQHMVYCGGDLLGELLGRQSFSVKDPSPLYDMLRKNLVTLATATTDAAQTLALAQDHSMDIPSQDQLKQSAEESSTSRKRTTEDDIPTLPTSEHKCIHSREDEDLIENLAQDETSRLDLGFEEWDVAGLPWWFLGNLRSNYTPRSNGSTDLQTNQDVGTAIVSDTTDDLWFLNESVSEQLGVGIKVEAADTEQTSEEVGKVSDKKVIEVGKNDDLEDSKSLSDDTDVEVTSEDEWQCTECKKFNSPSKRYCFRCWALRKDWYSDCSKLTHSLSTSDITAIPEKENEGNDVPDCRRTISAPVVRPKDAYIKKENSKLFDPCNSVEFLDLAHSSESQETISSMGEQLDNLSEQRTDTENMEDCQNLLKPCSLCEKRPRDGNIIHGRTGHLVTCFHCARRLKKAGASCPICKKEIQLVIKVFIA
# Target sequence (Q00987 whole entry, looked up): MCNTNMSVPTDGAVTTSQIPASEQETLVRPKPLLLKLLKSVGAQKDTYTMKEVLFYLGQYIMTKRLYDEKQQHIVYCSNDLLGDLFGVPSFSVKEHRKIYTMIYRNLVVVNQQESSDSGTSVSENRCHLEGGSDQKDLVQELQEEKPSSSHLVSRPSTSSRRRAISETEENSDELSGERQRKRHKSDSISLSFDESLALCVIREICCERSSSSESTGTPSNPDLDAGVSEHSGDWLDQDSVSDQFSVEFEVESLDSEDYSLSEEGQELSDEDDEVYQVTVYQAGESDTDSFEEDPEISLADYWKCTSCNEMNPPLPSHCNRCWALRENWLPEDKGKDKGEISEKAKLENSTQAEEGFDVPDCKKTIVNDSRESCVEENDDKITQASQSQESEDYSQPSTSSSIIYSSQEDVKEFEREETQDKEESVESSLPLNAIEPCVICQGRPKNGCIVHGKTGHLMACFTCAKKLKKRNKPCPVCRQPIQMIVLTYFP
# Beta cell apopt = blocks beta cell apoptosis. protection from apoptosis, % (test concentration not listed). INS-1E cytokine-induced death, ATP luminescence, 48 h; percent of positive-control rescue, neutral wells zero. hit rate 0.8% among 300,000. AID 435005;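 active = Every replicate reaches about 75%, or at least half do and their mean reaches it too, limit read from the data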;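 also: higher means more ATP so stronger rescue from cytokine killing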
# MPTP inh = blocks calcium-induced mitochondrial swelling. isolated mouse mitochondria, Ca2+ swelling absorbance, 30 min. inhibition, % at 10 µM. hit rate 1.4% among 360,000. AID 602449;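 active = inhibition of 50% or more, scaled per plate between neutral and stimulator controls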
# CSC inhib = cancer stem cell inhibition; inhibition, % at 7.5 µM; hit rate 1.1% among 300,000; cancer stem cell-like cells viability, luminescence; in the data active = inhibition above about 75%; tested in HMLE shEcad cells
# Mdm2-MdmX conf = confirmation of human Mdm2/MdmX interaction inhibitors. shares compounds with Mdm2 MdmX PPI. Mdm2-MdmX binding, luminescent assay. inhibition, % at 8 µM. hit rate 55% among 10,000. AID 489028; in the data active = inhibition above about 40%
# FLuc counter = full-length luciferase inhibition in Mdm2/MdmX counter-screen. shares compounds with Mdm2 MdmX PPI. hit rate 77% among 6,200. SaOS-2 full-length luciferase counterscreen, luminescence. inhibition, % at 8 µM;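 active = mean inhibition at 8 µM reaching about 37%, which flags the compound as non-specific, limit read from the data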;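 also: p53-null SaOS-2 cells with luciferase driven by a doxycycline-inducible promoter; compound on cells about two nights before reading with doxycycline added after day one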
# Numbers stand for hits; i = inactive; ? = inconclusive; nt = no result shown.
SMILES,Calb FLC,Mdm2 MdmX PPI,Beta cell apopt,MPTP inh,CSC inhib,Mdm2-MdmX conf,FLuc counter
Fc1ccc(Sc2nc(-c3ccccc3)nnc2C(F)(F)F)cc1,i,78,i,i,nt,i,nt
COc1ccccc1N(CC(=O)N1CCOCC1)S(C)(=O)=O,i,i,i,i,i,nt,nt
CN(C[C@H](Cc1ccccc1)N(C[C@@H](CC1CCCCC1)N(CCc1ccccc1)N=O)N=O)N=O,i,i,i,i,i,nt,nt
Cc1cccc(C(=O)Nc2cccc(C(=O)N/N=C/c3ccncc3)c2)c1,i,i,i,i,i,nt,nt
CC1CC(C)CN(S(=O)(=O)c2ccc(NC(=O)c3ccc(=O)[nH]c3)cc2)C1 (stereo not drawn),nt,58.7,i,i,i,51.1,73.7
O=C1OC(Nc2nc(-c3ccc(F)cc3)cs2)c2ccccc21 (stereo not drawn),i,62.6,i,i,i,i,nt
O=C(Cn1cc(C(=O)C2CC2)c2ccccc21)NC1CCCC1,i,i,i,i,i,nt,nt
CC(OC(=O)Cn1[nH]c(=O)c2ccccc2c1=O)C(=O)NC1(C#N)CCCCC1 (stereo not drawn),i,i,i,i,i,nt,nt
CC(c1nc2ccccc2[nH]1)n1c(=O)c(-c2ccco2)nc2ccccc21 (stereo not drawn),nt,nt,nt,i,nt,nt,nt
CC(=O)n1cc([C@@H]2C=C(C(=O)NCc3ccccc3)O[C@H](OCc3ccc(CO)cc3)C2)c2ccccc21,i,i,i,i,i,nt,nt
O=C(NC1=NCCS1)C1COc2ccccc2O1 (stereo not drawn),i,80.4,i,i,nt,80.7,i
O=C(Nc1ccccc1)Nc1nc(-c2ccc(Cl)cc2)cs1,i,i,i,i,i,nt,nt
O=C(Nc1ccc2c(c1)OCCO2)c1ccccc1Cl,nt,nt,nt,i,nt,nt,nt
CCn1nc(C)c(CN2CCC(C(=O)Nc3cccc(-c4cccc(F)c4)c3)CC2)c1C,i,52.5,i,i,i,i,nt
CCc1nc2ccc(C(=O)NCCOc3ccc(OC)cc3)cn2c1N(C)CCCc1ccccc1,nt,nt,nt,i,nt,nt,nt
CC(=O)Nc1ccc2nc(SCC(=O)Nc3ccc(N4CCOCC4)c(Cl)c3)sc2c1,i,i,i,i,i,nt,nt
Cc1ccc(/C=N/NC(=O)Cc2ccc(Cl)cc2)c(O)c1,i,60,83,i,i,54,42
COC(=O)c1ccc(COc2ccccc2/C=N/NS(=O)(=O)c2ccccc2)cc1,i,52,i,i,i,52,115
COc1cccc(N=Nc2c(N)[nH]n3c(=O)cc(-c4ccccc4)nc23)c1,i,61.7,i,i,i,i,nt
CON/C=C(\C=Nc1ccccc1)c1ncc(C(F)(F)F)cc1Cl,i,i,i,i,i,nt,nt
CNC(=O)c1c(C)nn(-c2ccc(F)c(Cl)c2)c1-c1cc(C)on1,i,i,i,i,i,nt,nt
Nc1ccccc1C(=O)NNC1=C(C(=O)C(F)(F)F)CCC1,i,53,i,i,i,49,148
O=C(Nc1nccs1)c1nc[nH]c1C(=O)NCc1ccccc1,nt,51,i,i,i,i,nt
Cc1ccc(-c2nc(-c3ccccn3)no2)cc1Cl,i,i,i,i,i,nt,nt
CSc1ccc(OC2(C)CCN(Cc3ccc(C(C)C)cc3)C2)cc1 (stereo not drawn),nt,nt,nt,i,nt,nt,nt
SMILES,Calb FLC,Mdm2 MdmX PPI,Beta cell apopt,MPTP inh,CSC inhib,Mdm2-MdmX conf,FLuc counter
COc1ccc(-c2sc3ccc(N4CCOCC4)cc3c2C#Cc2ccsc2)cc1,nt,i,i,i,i,nt,nt
COC1(OC)C=CC(=O)C=C1NC(=O)c1ccccc1OC(C)=O,i,82,i,i,i,66,i
Nc1ccc(N2CCCCC2)cc1N1CCCCC1,i,80,113,i,i,i,nt
Cc1ccc(C)c(N2CCN(C(=O)c3ccc4nc(-c5ccco5)c(-c5ccco5)nc4c3)CC2)c1,i,i,i,i,i,nt,nt
O=C1COc2ccc(C(=O)CSc3nc4ccccc4c(=O)n3-c3ccc(Cl)c(Cl)c3)cc2N1,i,98,i,i,i,i,nt
CC(=O)c1ccccc1NC(=O)c1ccc2c(c1)NC(=O)C(C)S2 (stereo not drawn),i,i,i,i,i,nt,nt
COc1ccc(NS(=O)(=O)c2cc(NC(=O)c3cc(F)c(F)c(F)c3F)ccc2N2CCCC2)cc1,i,61.3,i,i,i,i,nt
Cc1ccc2nc(N(CCCN(C)C)C(=O)c3cc(-c4cccs4)nc4ccccc34)sc2c1,i,96,i,i,103,46,37
CCCCNC(=O)C[C@@H]1C[C@@]2(C(=O)OC)CCCCC=C2N(CCC2=CCCCC2)C1=O,nt,nt,nt,i,nt,nt,nt
CCOC(=O)C1(Cc2ccccc2C(F)(F)F)CCN(CC(O)CO)CC1 (stereo not drawn),i,i,i,i,i,nt,nt
Clc1ncnc2scc(C3COc4ccccc4O3)c12 (stereo not drawn),i,52,i,i,i,i,nt
COc1ccc(/C=C2\SC(=S)NC2=O)cc1OS(=O)(=O)c1ccc(NC(C)=O)cc1,?,nt,nt,i,nt,nt,nt
Cc1cnc(NC(=O)C2CCC(C(C)(C)C)CC2)s1 (stereo not drawn),i,i,i,i,i,nt,nt
Cc1ccc2c(c1)Oc1ccc(NC(=O)CCl)cc1C(=O)N2,i,92,i,i,i,87,54
NC(=O)c1ccc(Cn2c(C(=O)c3cc(Cl)c(N)c(Cl)c3)c3ccccc3[n+]2[O-])cc1,nt,52.8,i,i,i,52.1,65.1
CCN(CC)S(=O)(=O)c1cccc(C(=O)N/N=C/c2ccc(O)c(O)c2O)c1,nt,nt,i,i,i,nt,nt
CCCN1CCC(NCc2cn(C)nc2-c2ccc(Oc3ccccc3)cc2)CC1,i,65,i,i,i,65,56
Cc1c(Cc2ccccc2)c(=O)oc2cc(O)ccc12,i,i,i,i,i,nt,nt
CCOCc1c(C(=O)NC2=Nc3ccccc3NC(CC)=C2C(=O)OCC)oc2ccccc12,i,69,i,i,i,73,65
COc1cccc(-c2nnc3n2N=C(C(C)(C)C)CS3)c1,i,85,i,i,i,99,51
CCOC(=O)[C@]12CCC=C1N(Cc1ccc3c(c1)OCO3)C(=O)[C@H](CC(=O)NCC13CC4CC(CC(C4)C1)C3)C2,nt,nt,nt,i,nt,nt,nt
COc1cc2c(cc1NC(=O)c1cc(-c3ccncc3)nc3ccc(C)cc13)oc1ccccc12,i,51,i,i,i,i,nt
CC1(C(=O)NCc2ccccc2)CSCC(=O)N1CCOc1ccccc1 (stereo not drawn),nt,nt,nt,i,nt,nt,nt
CCc1c(C#N)c(SCCC(=O)Nc2cccc(OC)c2)nc2c1C(=O)CC(C)(C)C2,i,i,i,i,i,nt,nt
CCOc1ccc(Cl)cc1-c1cc(C(=O)Nc2ccc(Br)cc2)[nH]n1,nt,nt,nt,i,nt,nt,nt
